Test results: PubChem BioAssay AID1159580 (chemical genetic matrix, 2015)
About 2,000 (36%) of roughly 5,500 compounds were called active. About 18% were inconclusive and are not listed. Cut-off read from the data, not from the text of the source: active = normalized growth mostly below about 0.91 (no sharp cut-off); inconclusive = no clear call, values can overlap the other calls; inactive = mostly above about 0.92. This is one part of the list.

Assay: chemical genetic growth profiling, strain panel (AID 1159580);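 note: tested at 20 µM; growth read once vehicle control cultures reached saturation at 30 °C; 1 = growth at the plate median or of vehicle wells; lower values mean less growth of the strain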
Settings: growth OD

Measured: normalized growth

COc1cc2cc3c4cc(OC)c(OC)cc4cc[n+]3c(C)c2cc1OC
inactive: S. cerevisiae deletion strains, locus YJR043C, strain POL32, hits give low values 0.98 | S. cerevisiae deletion strains, locus YJR066W, strain TOR1, hits give low values 0.964 | S. cerevisiae deletion strains, locus YKL009W, strain mrt4, hits give low values 0.997 | S. cerevisiae deletion strains, locus YKL068W, hits give low values 1.01 | S. cerevisiae deletion strains, locus YKL085W, strain MDH1 (second series), hits give low values 1.03 | S. cerevisiae deletion strains, locus YKL085W, strain MDH1, hits give low values 1.03 | S. cerevisiae deletion strains, locus YKL160W, strain elf1, hits give low values 0.988 | S. cerevisiae deletion strains, locus YKL190W, strain CNB1, hits give low values 1.01 | S. cerevisiae deletion strains, locus YKR001C, strain vps1, hits give low values 1.05 | S. cerevisiae deletion strains, locus YKR026C, strain gcn3, hits give low values 1.02 | S. cerevisiae deletion strains, locus YKR091W, strain srl3, hits give low values 1 | S. cerevisiae deletion strains, locus YLL001W, strain dnm1, hits give low values 1.01 | S. cerevisiae deletion strains, locus YLL026W, hits give low values 1.02 | S. cerevisiae deletion strains, locus YLL041C, strain sdh2, hits give low values 1.02 | S. cerevisiae deletion strains, locus YLR027C, strain aat2, hits give low values 1.03 | S. cerevisiae deletion strains, locus YLR039C, strain RIC1, hits give low values 1.11 | S. cerevisiae deletion strains, locus YLR058C, strain SHM2, hits give low values 0.998 | S. cerevisiae deletion strains, locus YLR102C, strain apc9, hits give low values 1.01 | S. cerevisiae deletion strains, locus YLR113W, strain HOG1, hits give low values 0.992 | S. cerevisiae deletion strains, locus YLR221C, strain rsa3, hits give low values 1.02 | S. cerevisiae deletion strains, locus YLR258W, strain gsy2, hits give low values 0.982 | S. cerevisiae deletion strains, locus YLR262C, strain YPT6 (second series), hits give low values 1.03 | S. cerevisiae deletion strains, locus YLR262C, strain YPT6, hits give low values 1.14 | S. cerevisiae deletion strains, locus YLR268W, strain sec22, hits give low values 1.02 | S. cerevisiae deletion strains, locus YLR320W, strain mms22, hits give low values 1 | S. cerevisiae deletion strains, locus YLR330W, strain CHS5, hits give low values 1.01 | S. cerevisiae deletion strains, locus YLR342W, strain FKS1 (second series), hits give low values 0.98 | S. cerevisiae deletion strains, locus YLR342W, strain FKS1, hits give low values 1.02 | S. cerevisiae deletion strains, locus YLR357W, strain rsc2, hits give low values 1.01 | S. cerevisiae deletion strains, locus YLR370C, strain arc18, hits give low values 1.02 | S. cerevisiae deletion strains, locus YLR371W, strain rom2, hits give low values 1.02 | S. cerevisiae deletion strains, locus YLR384C, strain iki3, hits give low values 1.01 | S. cerevisiae deletion strains, locus YLR418C, strain cdc73, hits give low values 0.966 | S. cerevisiae deletion strains, locus YML016C, strain PPZ1, hits give low values 1.02 | S. cerevisiae deletion strains, locus YML032C, strain rad52, hits give low values 0.925 | S. cerevisiae deletion strains, locus YML120C, strain ndi1, hits give low values 1 | S. cerevisiae deletion strains, locus YML124C, strain tub3, hits give low values 1.01 | S. cerevisiae deletion strains, locus YMR058W, strain fet3, hits give low values 1.02 | S. cerevisiae deletion strains, locus YMR078C, strain ctf18, hits give low values 1.02 | S. cerevisiae deletion strains, locus YMR125W, strain sto1, hits give low values 0.999 | S. cerevisiae deletion strains, locus YMR129W, hits give low values 1.01 | S. cerevisiae deletion strains, locus YMR205C, strain PFK2, hits give low values 0.979 | S. cerevisiae deletion strains, locus YMR223W, strain ubp8, hits give low values 0.982 | S. cerevisiae deletion strains, locus YMR231W, strain pep5, hits give low values 0.949 | S. cerevisiae deletion strains, locus YMR307W, strain GAS1, hits give low values 1.02 | S. cerevisiae deletion strains, locus YNL067W, strain RPL9B, hits give low values 1.01 | S. cerevisiae deletion strains, locus YNL071W, strain lat1, hits give low values 1 | S. cerevisiae deletion strains, locus YNL183C, strain NPR1, hits give low values 0.938 | S. cerevisiae deletion strains, locus YNL209W, strain ssb2, hits give low values 1 | S. cerevisiae deletion strains, locus YNL233W, strain BNI4, hits give low values 0.995 | S. cerevisiae deletion strains, locus YNL248C, strain rpa49, hits give low values 1.01 | S. cerevisiae deletion strains, locus YNL250W, strain rad50, hits give low values 1 | S. cerevisiae deletion strains, locus YNL271C, strain bni1, hits give low values 1.02 | S. cerevisiae deletion strains, locus YNL298W, strain CLA4, hits give low values 1.01 | S. cerevisiae deletion strains, locus YNL307C, strain MCK1, hits give low values 1.01 | S. cerevisiae deletion strains, locus YNL322C, strain KRE1 (second series), hits give low values 1 | S. cerevisiae deletion strains, locus YNR049C, strain mso1, hits give low values 1.04 | S. cerevisiae deletion strains, locus YNR052C, strain pop2, hits give low values 0.978 | S. cerevisiae deletion strains, locus YOL006C, strain TOP1, hits give low values 1.04 | S. cerevisiae deletion strains, locus YOL012C, strain htz1 1.07 | S. cerevisiae deletion strains, locus YOL147C, strain pex11, hits give low values 1.03 | S. cerevisiae deletion strains, locus YOR001W, strain rrp6, hits give low values 1.03 | S. cerevisiae deletion strains, locus YOR061W, strain CKA2, hits give low values 1.01 | S. cerevisiae deletion strains, locus YOR069W, strain VPS5, hits give low values 1.01 | S. cerevisiae deletion strains, locus YOR070C, strain gyp1, hits give low values 1.02 | S. cerevisiae deletion strains, locus YOR080W, strain dia2, hits give low values 1.01 | S. cerevisiae deletion strains, locus YOR083W, strain WHI5, hits give low values 0.985 | S. cerevisiae deletion strains, locus YOR106W, strain vam3, hits give low values 0.981 | S. cerevisiae deletion strains, locus YOR136W, strain idh2, hits give low values 1.02 | S. cerevisiae deletion strains, locus YOR144C, strain elg1, hits give low values 1.01 | S. cerevisiae deletion strains, locus YOR184W, strain ser1, hits give low values 0.993 | S. cerevisiae deletion strains, locus YOR231W, strain MKK1, hits give low values 0.983 | S. cerevisiae deletion strains, locus YOR265W, strain rbl2, hits give low values 1.01 | S. cerevisiae deletion strains, locus YOR270C, strain vph1, hits give low values 1.08 | S. cerevisiae deletion strains, locus YOR290C, strain snf2, hits give low values 0.982 | S. cerevisiae deletion strains, locus YOR316C, strain cot1, hits give low values 1.02 | S. cerevisiae deletion strains, locus YPL051W, strain arl3, hits give low values 1.02 | S. cerevisiae deletion strains, locus YPL055C, strain LGE1, hits give low values 0.999 | S. cerevisiae deletion strains, locus YPL078C, strain atp4, hits give low values 1 | S. cerevisiae deletion strains, locus YPL106C, strain sse1, hits give low values 0.983 | S. cerevisiae deletion strains, locus YPL240C, strain hsp82, hits give low values 1 | S. cerevisiae deletion strains, locus YPL256C, strain CLN2, hits give low values 0.968 | S. cerevisiae deletion strains, locus YPR119W, strain clb2, hits give low values 1.01 | S. cerevisiae deletion strains, locus YPR141C, strain kar3, hits give low values 1.01 | S. cerevisiae deletion strains, locus YPR163C, strain tif3, hits give low values 1.01 | S. cerevisiae deletion strains, locus YPR167C, strain met16, hits give low values 0.997 | S. cerevisiae deletion strains, strain wtn01, hits give low values 1.02 | S. cerevisiae strains, strain wild type, hits give low values 1
